Experimental findings from ChEMBL document CHEMBL3988442, “University of Dundee, Small-Polar-MMV Screening Library” (2021) are described below.

The target of experiment [1] is T1, Aspartate--tRNA(Asp/Asn) ligase (Mycobacterium tuberculosis (strain ATCC 25618 / H37Rv)) (UniProt P9WFW3). Also: in the data most compounds retested in dose-response had high values.
T1 sequence (whole entry): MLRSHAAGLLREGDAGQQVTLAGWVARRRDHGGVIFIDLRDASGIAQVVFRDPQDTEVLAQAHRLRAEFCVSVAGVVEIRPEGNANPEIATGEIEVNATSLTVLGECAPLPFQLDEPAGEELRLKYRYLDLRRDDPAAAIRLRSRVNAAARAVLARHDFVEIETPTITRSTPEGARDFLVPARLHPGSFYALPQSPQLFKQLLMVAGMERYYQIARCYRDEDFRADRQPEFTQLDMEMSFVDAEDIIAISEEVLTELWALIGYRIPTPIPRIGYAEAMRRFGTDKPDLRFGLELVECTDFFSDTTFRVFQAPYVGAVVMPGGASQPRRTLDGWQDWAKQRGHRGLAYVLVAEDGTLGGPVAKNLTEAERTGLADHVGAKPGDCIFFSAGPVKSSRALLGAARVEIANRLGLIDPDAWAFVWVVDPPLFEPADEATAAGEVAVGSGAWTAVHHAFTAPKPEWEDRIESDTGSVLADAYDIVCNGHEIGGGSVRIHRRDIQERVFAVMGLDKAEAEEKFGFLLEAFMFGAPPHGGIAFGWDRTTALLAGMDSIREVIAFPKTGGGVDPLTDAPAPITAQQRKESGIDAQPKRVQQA
As to the kind of experiment: Assay for Asp RNA synthetase-1 from Mycobacterium tuberculosis. Type of experiment: functional. Also on record: scale not given: direction of the effect not stated beside the values. The note with it: 30 µM.

The target in experiment [2] is Shiga toxin 2 (Escherichia coli O157:H7) (UniProt P09385+P09386). As to the kind of experiment: E. coli 0.157:H7 Shiga Toxin SOP - stx2 screening assay. Also on record: scale not given: direction of the effect not stated beside the values. The note with it: 30 µM. It counts as functional.

`OCCOc1nc(-c2ccccc2Cl)no1`: the results for the Percent Effect in experiment [1] and in experiment [2] were -8.6% and -16.2%, respectively.
The like results for `CCOc1cc(CNC(=O)N2CCC(Cc3cnn(C)c3)C2)ccn1` (stereo not given) were, in that order, -2.52% and 2.76%.
In the case of `Cc1c(C(=O)NC(CN2CCCC2=O)c2ccccc2)cnn1C` (stereo not given), the figures for the Percent Effect in experiment [1] and in experiment [2] were -1.08% and 34%, respectively.
Regarding `Cc1ccc(CN(C)C(=O)CN2CCOC(Cn3cncn3)C2)o1` (stereo not given), the Percent Effect in experiment [1] is 2.6%; in experiment [2], -9.96%.
As to `O=C(NCC1CCOC1)N1CCN(Cc2ccc3c(c2)CCO3)CC1` (stereo not given), the Percent Effect in experiment [1] was -0.0562%; in experiment [2], 28.1%.
`Cc1ccc2cnn(CCC(=O)Nc3c(C)nn(C)c3C)c2c1`: the Percent Effect in experiment [1] was 0.535%; in experiment [2], -34.7%.
For the compound `COc1ccc(C(=O)N2Cc3c(Cn4ccnc4)nn(C)c3C2)cc1`, the values for the Percent Effect in experiment [1] and in experiment [2] were -10.7% and -6.82%, respectively.
For `O=C(CCc1nc2cccnc2[nH]1)NCc1cccnc1` the same measures were -0.232% and -44%.
In the case of `CN(CCCOc1ccccc1)C(=O)CN1CCc2cncnc2C1`, the results for the Percent Effect in experiment [1] and in experiment [2] were 5.73% and 9.42%, respectively.
As to `O=C(c1ccccn1)N1Cc2nccn2CC(CN2CCOCC2)C1` (stereo not given), the values for the Percent Effect in experiment [1] and in experiment [2] were 11.5% and -21.6%, respectively.
With `CCOc1ccc(S(=O)(=O)NC(=O)CCC2CCCO2)cc1` (stereo not given), the Percent Effect in experiment [1] is 2.17%; in experiment [2], 23.1%.
Turning to `Cc1nn(C)c(C)c1NC(=O)CN1CCc2c(nc(C(C)C)n2C)C1`, the values for the Percent Effect in experiment [1] and in experiment [2] were -0.413% and 5.73%, respectively.
As for `Cc1cc(C[S+]([O-])CC(=O)NCc2cccs2)no1` (stereo not given), the Percent Effect is -0.395% in experiment [1] and 9.34% in experiment [2].
For `O=C(Cc1ccccn1)N1CCc2nc(-c3cnccn3)nc(O)c2C1`, the Percent Effect in experiment [1] was -2.49%; in experiment [2] it was 4.64%.
For `CC(=O)N(Cc1ncc(C)o1)C1CCN(CCNC2CCCCC2)C1` (stereo not given), the Percent Effect in experiment [1] is 1.34%; in experiment [2], -30.8%.
As for `O=C(Cc1ccccc1Cl)N1CCCC(n2cncn2)C1` (stereo not given), the Percent Effect was -1.83% in experiment [1] and -37.6% in experiment [2].
`Cc1ccc(C2(CN3CCCC3)CCNCC2)nc1`: the Percent Effect in experiment [1] is -4.12%; in experiment [2], -12%.
For `COc1ncccc1C(=O)N1CCCC(c2cc(C)[nH]n2)C1` (stereo not given), the Percent Effect is -4.25% in experiment [1] and 5.54% in experiment [2].
Turning to `CC(=O)NCCc1cc(N2CCN(C(C)=O)CC2)nc(C2CC2)n1`, the Percent Effect in experiment [1] was -3.2%; in experiment [2] it was -16%.
For `CC1CCCN(C(=O)c2cccc(CS(C)(=O)=O)c2)C1` (stereo not given) the same measures were -4.9% and -32%.
For `Cn1cnc2c1CCN(Cc1noc(-c3ccccc3)n1)C2`, the Percent Effect in experiment [1] was determined as 3.96%; in experiment [2] it was 12.6%.
For `O=C(c1ccco1)N1C[C@H]2CCCN(CC3CCOCC3)[C@H]2C1` the same measures were 11.5% and 2.22%.
For `CC(C)c1nc(CN(C)C2CCN(CC(F)(F)F)C2)no1` (stereo not given) the same measures were 8.54% and -4.21%.
For the compound `Cc1ccc(C(=O)N(C)Cc2cscn2)c(=O)[nH]1`, the Percent Effect in experiment [1] came out at 0.749%; in experiment [2], 8.36%.
For `CN(CCC#N)C(=O)CN1CCCC1c1ccsc1` (stereo not given), the Percent Effect in experiment [1] was found to be 2.1%; in experiment [2] it was 22%.
Turning to `O=C(CCc1nccs1)N1CCC(N2CCNC2=O)CC1`, the Percent Effect in experiment [1] was 4.28%; in experiment [2], -16.6%.
`CC(=O)N1CCC2(CC1)C(=O)N(CC1CC1)c1ccccc12`: the figures for the Percent Effect in experiment [1] and in experiment [2] were -1.18% and -4.33%, respectively.
As to `CC(C)C(NC(=O)N1CCN(c2ccc(Cl)cc2)CC1)C(=O)NC1CC1` (stereo not given), the Percent Effect in experiment [1] was -3.72%; in experiment [2] it was 7.46%.
`CCc1nccn1-c1cncc(C2CCCN2Cc2cccnc2)n1` (stereo not given): the Percent Effect is 5.87% in experiment [1] and -37.2% in experiment [2].
Turning to `Cc1nc(C2CCCN(C(=O)c3cnn(C(C)(C)C)c3)C2)no1` (stereo not given), the Percent Effect in experiment [1] was -4.47%; in experiment [2] it was -34.6%.
For `CCOc1cc(C)ccc1NC(=O)N(C)Cc1cnn(C)c1` the same measures were 4.37% and 24%.
On to `Cn1cc(C[C@H]2[C@H](O)CCN2CC2CC2)cn1`, for which the Percent Effect in experiment [1] was -0.168%; in experiment [2] it was 2.72%.
Consider `O=C(CSc1nc2c(cnn2CCO)c(=O)[nH]1)N1CCCCCC1`, for which the Percent Effect in experiment [1] is -7.88%; in experiment [2], -8.39%.
Regarding `CCCn1c(C)cc(C(=O)CN2C(=O)c3ccccc3CS2(=O)=O)c1C`, the Percent Effect in experiment [1] is 0.257%; in experiment [2], -23.8%.
In the case of `COc1ccc(OCc2nc(C(=O)N3CC(O)C3)co2)cc1`, the Percent Effect in experiment [1] is -0.0558%; in experiment [2], -45.4%.
For the compound `Cc1ccc(NC(=O)NC(C)c2nc[nH]n2)s1` (stereo not given), the Percent Effect in experiment [1] was 3.94%; in experiment [2] it was 17.2%.
For `Cc1ccc(C(=O)N2CCCC(C(=O)N3CCCCC3)C2)c(O)c1` (stereo not given) the same measures were -0.062% and 20.6%.
For `CC(=O)N1CCC2(CCCN(C(=O)c3ccccc3)C2)C1` (stereo not given) the same measures were -1.28% and -1.81%.
Take `O=C(NCCOc1ccc(F)c(F)c1)NCc1cccc(CO)c1`: the Percent Effect in experiment [1] is 0.257%; in experiment [2], -6.88%.
With `COc1ccc(OCCCNC(=O)NCc2csc(C)n2)cc1`, the Percent Effect is -1.75% in experiment [1] and -17% in experiment [2].
